# Laboratory results reported in PubChem BioAssay AID1782 (National Center for Advancing Translational Sciences (NCATS), 2009).
# Inconclusive results are not listed. Where a call stands in place of a potency, no number is given. Activity calls are given as the source filed them. Calls come from the whole dose curve; as a rule, active = well fitted curve in the direction sought with a large enough effect; inconclusive = small, poorly fitted or top-dose-only effect, or another doubt; inactive = no such curve, though single readings can be large or run the other way.
# Target: Pyruvate kinase PKLR (Homo sapiens) (UniProt P30613)
# Sequence (P30613 whole entry, looked up): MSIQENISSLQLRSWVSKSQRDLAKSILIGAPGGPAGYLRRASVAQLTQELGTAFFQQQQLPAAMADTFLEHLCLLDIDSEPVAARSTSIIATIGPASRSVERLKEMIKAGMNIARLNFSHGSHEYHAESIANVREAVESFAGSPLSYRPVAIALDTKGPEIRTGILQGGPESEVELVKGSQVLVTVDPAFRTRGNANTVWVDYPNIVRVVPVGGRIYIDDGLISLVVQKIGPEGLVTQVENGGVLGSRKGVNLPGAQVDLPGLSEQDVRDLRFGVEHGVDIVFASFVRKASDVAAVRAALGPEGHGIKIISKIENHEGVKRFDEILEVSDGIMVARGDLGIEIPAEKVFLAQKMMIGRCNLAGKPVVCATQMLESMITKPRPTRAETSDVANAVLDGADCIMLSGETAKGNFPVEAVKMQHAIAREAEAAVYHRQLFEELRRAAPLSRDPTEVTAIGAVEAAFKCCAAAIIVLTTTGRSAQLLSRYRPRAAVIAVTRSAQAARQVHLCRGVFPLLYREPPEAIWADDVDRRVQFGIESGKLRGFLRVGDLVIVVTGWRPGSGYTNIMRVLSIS
# Assay: Confirmation Concentration-Response Assay for Activators of Human Reticulocyte Pyruvate Kinase
# Conditions: purified hPK-R, Kinase-Glo ATP luminescence, 1 h; series mostly up to 57.5 µM
# Description: Confirmatory assay NIH Chemical Genomics Center [NCGC] Wael M. Rabeh, Lyudmila Nedyalkova and Hee-Wan Park [Structural Genomics Consortium, 100 College St. Toronto, Ontario, Canada] NCGC Assay Overview: Human pyruvate kinase reticulocyte (hPK-R) enzyme was supplied as a highly purified (>95% pure) preparation from Structural Genomics Consortium in Toronto (Ontario, Canada) and assayed for its ability to generate ATP from ADP using phosphoenolpyruvate (PEP) as a substrate. ATP generation was detected in a coupled reaction by luciferase-mediated luminescence, an ATP-dependent process. Pyruvate kinase substrates, PEP and ADP, were present in the assay at Km and approximately 10-fold below Km respectively. The enzyme was assayed at an intermediate level of activity to screen for both inhibitors and activators.
# NCGC Assay Protocol Summary for R-isoform Three uL of substrate mix (at r.t.) in assay buffer (50 mM Imidazole pH7.2, 50 mM KCl, 7 mM MgCl2, 0.01% Tween 20, 0.05% BSA) was dispensed into white solid bottom 1,536 well microtiter plates so that the final concentrations of substrates in the assay were 0.1 mM ADP and 0.5 mM PEP. 23 nL of compound were delivered by a pin tool and 1 uL of enzyme mix (final concentration of 0.1 nM) in assay buffer (4 degree Celsius) was added. Plates were incubated at room temperature for 1 hour. Two uL of detection mix (Kinase-Glo, Promega; at 4 degree Celsius protected from light) was added and luminescence read by a ViewLux (Perkin Elmer) at 1 second exposure/plate. Data were normalized to the uninhibited (row 31). Additionally, a no enzyme and 5-fold enzyme control was dispensed in row 32, split equally between the two conditions.
row,SMILES,Potency
1,Cn1c2cc(CO)sc2c2cnn(Cc3ccccc3F)c(=O)c21,inactive
2,Cc1cc2c(s1)c1cnn(Cc3ccccc3F)c(=O)c1n2C,inactive
3,O=S(=O)(c1ccc2c(c1)OCCCO2)N1CCN(S(=O)(=O)c2c(F)cccc2F)CC1,inactive
4,Cc1cc2c(s1)c1cnn(Cc3ccc(C(F)(F)F)cc3F)c(=O)c1n2C,inactive
5,Cn1c2cc(B(O)O)sc2c2cnn(Cc3ccccc3F)c(=O)c21,inactive
6,COc1ccc(Cn2ncc3c4sc(C)cc4n(C)c3c2=O)cc1F,inactive
7,Cc1cc2c(s1)c1cnn(-c3ccccc3)c(=O)c1n2C,inactive
8,CC(=O)Nc1cc2c(s1)c1cnn(Cc3ccccc3F)c(=O)c1n2C,inactive
9,Cn1c2cc(S(C)=O)sc2c2cnn(Cc3ccccc3F)c(=O)c21 (stereo not given),inactive
10,Cc1cc2c(s1)c1cnn(Cc3c(F)cccc3Cl)c(=O)c1n2C,inactive
11,Cn1c2cc(C#N)sc2c2cnn(Cc3ccccc3F)c(=O)c21,inactive
12,Cn1c2cc(C=O)sc2c2cnn(Cc3ccccc3F)c(=O)c21,inactive
13,Cc1cc2[nH]c3c(=O)n(Cc4ccccc4F)ncc3c2s1,inactive
14,O=S(=O)(c1c(F)cccc1F)N1CCN(S(=O)(=O)c2c(F)cccc2F)CC1,inactive
15,Cc1cc2c(s1)c1cnn(Cc3ccc(F)cc3F)c(=O)c1n2C,inactive
16,Cc1cc2c(s1)c1cnn(Cc3ccc(-c4ccccc4)cc3)c(=O)c1n2C,inactive
17,CCn1c2cc(C)sc2c2cnn(Cc3ccccc3F)c(=O)c21,inactive
18,CSc1cc2c(s1)c1cnn(Cc3ccccc3F)c(=O)c1n2C,inactive
19,Cc1cc2c(s1)c1cnn(Cc3ccc(F)c(F)c3F)c(=O)c1n2C,inactive
20,O=S(=O)(c1ccc2c(c1)OCO2)N1CCN(S(=O)(=O)c2c(F)cccc2F)CC1,inactive

row,SMILES,Potency
1,CCCCCn1ncc2c3sc(C)cc3n(C)c2c1=O,inactive
2,Cc1cc2c(s1)c1cnn(Cc3cccc(F)c3F)c(=O)c1n2C,inactive
3,Cn1c2cc([N+](=O)[O-])sc2c2cnn(Cc3ccccc3F)c(=O)c21,inactive
4,Cc1cc2c(s1)c1cnn(Cc3cc(C(F)(F)F)cc(Cl)c3F)c(=O)c1n2C,inactive
5,CC1(C)CCc2cc(S(=O)(=O)N3CCN(S(=O)(=O)c4c(F)cccc4F)CC3)ccc2O1,inactive
6,Cc1cc2c(s1)c1cnn(Cc3c(F)cccc3F)c(=O)c1n2C,inactive
7,CC(C)c1cc2c(s1)c1cnn(Cc3ccccc3F)c(=O)c1n2C,inactive
8,O=S(=O)(c1ccc2c(c1)OCCO2)N1CCN(S(=O)(=O)c2ccc3c(c2)OCCO3)CC1,inactive
9,COc1ccc(S(=O)(=O)N2CCN(S(=O)(=O)c3ccc4c(c3)OCCO4)CC2)cc1,1.41 µM (active)
10,Cc1ccc(Cn2ncc3c4sc(C)cc4n(C)c3c2=O)c(C)c1,inactive
11,Cc1cc2c(s1)c1cnn(Cc3ccc(C(F)(F)F)cc3)c(=O)c1n2C,inactive
12,Cc1cc2c(s1)c1cnn(Cc3ccc(C)c(F)c3F)c(=O)c1n2C,inactive
13,Cc1cc2c(s1)c1cnn(Cc3cccc(F)c3)c(=O)c1n2C,inactive
14,O=S(=O)(NCCCCCNS(=O)(=O)c1c(F)cccc1F)c1ccc2c(c1)OCCO2,inactive
15,Cc1cc2c(s1)c1cnn(Cc3ccc(C(C)C)cc3)c(=O)c1n2C,inactive
16,Cc1cc2c(s1)c1c(C)nn(Cc3ccccc3F)c(=O)c1n2C,inactive
17,O=S(=O)(NCCNS(=O)(=O)c1c(F)cccc1F)c1ccc2c(c1)OCCO2,inactive
18,O=C(c1c(F)cccc1F)N1CCN(S(=O)(=O)c2ccc3c(c2)OCCO3)CC1,inactive
19,Cn1c2ccsc2c2ncn(Cc3ccccc3F)c(=O)c21,inactive
20,O=S(=O)(c1ccc(F)cc1)N1CCN(S(=O)(=O)c2ccc3c(c2)OCCO3)CC1,inactive
